Values joined by “and” are separate entries in the source; they are usually repeats but may differ in a detail not shown here. Equal entries are not always repeated. This is part of a sample that, as a whole, favours compounds with a hit. Of some 83,000 tested, about 20% had one in any assay.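 A percent growth of 40 corresponds to 60% growth inhibition; 0 means no net growth; -100 means all cells died. Active threshold: below 10.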 Active and inactive are the calls of the source.

Seven molecules from PubChem BioAssay (NCI) can be followed below.

Some test systems named below: HCT-15 colon; HT29 colon; SNB-75 CNS; SNB-19 CNS; U251 CNS; PC-3 prostate; SK-MEL-5 melanoma; UACC-62 melanoma; LOX IMVI melanoma; SK-MEL-28 melanoma; SK-MEL-2 melanoma; EKVX NSCLC; SN12C renal; UO-31 renal; TK-10 renal; ACHN renal; CAKI-1 renal; A498 renal; CCRF-CEM leukemia; MOLT-4 leukemia.
Holding throughout (test): NCI-60 one-dose screen, 48 h (100 = growth as untreated, 0 = no growth, -100 = all killed)
What all share (conditions): 10 µM unless noted

In the case of `COc1c(F)cc(-n2c(C(=O)N3CC(F)C3)cc3cccnc32)cc1F`, the growth in the test on HCT-15 colon was 98.6% (inactive); with HT29 colon it was 104% (inactive); in the test with SNB-75 CNS, 82.2% (inactive); in the test on SNB-19 CNS it was 94.2% (inactive); in the test on U251 CNS, 97.7% (inactive); in the test with PC-3 prostate, 95.3% (inactive). Moreover, the growth with SK-MEL-5 melanoma was 99% (inactive); in the test on UACC-62 melanoma, 101% (inactive); in the test on LOX IMVI melanoma, 84.2% (inactive); in the test with SK-MEL-28 melanoma, 122% (inactive); in the test with SK-MEL-2 melanoma it was 108% (inactive); in the test with EKVX NSCLC, 103% (inactive). Moreover, the growth in the test with SN12C renal is 97.6% (inactive); with UO-31 renal, 74.2% (inactive); in the test on TK-10 renal it was 99% (inactive); in the test on ACHN renal, 93.2% (inactive); with CAKI-1 renal, 86.3% (inactive); with A498 renal it was 107% (inactive). Besides, the growth was 99.1% (inactive) in the test with CCRF-CEM leukemia and 97.8% (inactive) with MOLT-4 leukemia.
As to `COC(=O)c1nc(-c2ccc(C)cc2)oc1Sc1ccc(C)cc1`, the growth was 86.8% (inactive) in the test on HCT-15 colon; 102% (inactive) in the test on HT29 colon; 79.3% (inactive) with SNB-75 CNS; 101% (inactive) in the test on SNB-19 CNS; 94.3% (inactive) in the test with U251 CNS; 78.4% (inactive) in the test with PC-3 prostate. Besides, the growth was 105% (inactive) with SK-MEL-5 melanoma; 76.9% (inactive) in the test with UACC-62 melanoma; 93.5% (inactive) with LOX IMVI melanoma; 106% (inactive) in the test on SK-MEL-28 melanoma; 104% (inactive) in the test with SK-MEL-2 melanoma; 105% (inactive) with EKVX NSCLC. The growth is 96% (inactive) in the test on SN12C renal; 82.6% (inactive) with UO-31 renal; 106% (inactive) in the test with TK-10 renal; 96.1% (inactive) in the test on ACHN renal; 95% (inactive) in the test on CAKI-1 renal; 130% (inactive) in the test with A498 renal. Also, the figures for the growth with CCRF-CEM leukemia and in the test on MOLT-4 leukemia were 86.9% (inactive) and 71.7% (inactive), respectively.
As to `Cc1ccccc1SSc1ccccc1C`, the growth in the test with HCT-15 colon is 17.9% (inactive); in the test with HT29 colon, 23.6% (inactive); in the test on SNB-75 CNS, 123% (inactive); in the test with SNB-19 CNS, 84.2% (inactive); in the test with U251 CNS, 87.6% (inactive); with PC-3 prostate it was 66.7% (inactive). Moreover, the growth is 89.6% (inactive) with SK-MEL-5 melanoma; 78.8% (inactive) in the test with UACC-62 melanoma; 72% (inactive) in the test on LOX IMVI melanoma; 121% (inactive) in the test on SK-MEL-28 melanoma; 24.3% (inactive) in the test with SK-MEL-2 melanoma; 114% (inactive) in the test with EKVX NSCLC. Also, the growth was 84.9% (inactive) in the test with SN12C renal; 78.4% (inactive) in the test with UO-31 renal; 85.5% (inactive) with TK-10 renal; 0.0765% (active) in the test on ACHN renal; 60.5% (inactive) with CAKI-1 renal; 96.2% (inactive) with A498 renal. Further, the growth in the test on CCRF-CEM leukemia is 79% (inactive); with MOLT-4 leukemia, 83.9% (inactive).
As for `COc1ccc(-c2c[nH]c(C(=O)O)c2-c2cc(OC)c(OC)c(OC)c2)cc1`, the growth in the test on HCT-15 colon was 31.7% (inactive); with HT29 colon, 14.7% (inactive); with SNB-75 CNS it was -15.5% (active); in the test with SNB-19 CNS, 41.3% (inactive); in the test with U251 CNS, 49.5% (inactive); with PC-3 prostate it was 32.8% (inactive). Further, the growth with SK-MEL-5 melanoma is 19.2% (inactive); in the test on UACC-62 melanoma it was 37.7% (inactive); with LOX IMVI melanoma, 47.2% (inactive); with SK-MEL-28 melanoma, 61.7% (inactive); with SK-MEL-2 melanoma it was 49.2% (inactive); in the test with EKVX NSCLC, 63.3% (inactive). Further, the growth in the test on SN12C renal was 43.9% (inactive); in the test on UO-31 renal, 31.9% (inactive); in the test with TK-10 renal, 63.3% (inactive); with ACHN renal, 38.4% (inactive); in the test on CAKI-1 renal, 29.8% (inactive); with A498 renal, -14.5% (active). Besides, the growth in the test on CCRF-CEM leukemia is 42.2% (inactive); in the test on MOLT-4 leukemia, 56.4% (inactive).
For `COc1ccccc1/C=C/C(=O)/C=C/c1ccccc1OC`, the growth with HCT-15 colon was -2.72% (active) and -27.6% (active); in the test with HT29 colon, -42.7% (active) and -16.4% (active); in the test with SNB-75 CNS, 45.2% (inactive) and 12.6% (inactive); in the test on SNB-19 CNS, 33.5% (inactive) and 38.5% (inactive); in the test on U251 CNS, -81% (active) and -40.1% (active); in the test with PC-3 prostate, 0.508% (active) and 17% (inactive). The growth in the test with SK-MEL-5 melanoma is -89.4% (active) and -77% (active); with UACC-62 melanoma, -61.6% (active) and -64.3% (active); in the test on LOX IMVI melanoma, -60.1% (active) and -53.8% (active); in the test with SK-MEL-28 melanoma, -58.9% (active) and -57.8% (active); in the test with SK-MEL-2 melanoma, 2.6% (active) and 1.3% (active); in the test on EKVX NSCLC, 12.6% (inactive). The growth in the test with SN12C renal is -27.2% (active) and -3.57% (active); in the test with UO-31 renal, -89.9% (active) and -54.9% (active); in the test with TK-10 renal, -11.8% (active) and 0.143% (active); in the test with ACHN renal it was -62.5% (active) and -84.2% (active); in the test with CAKI-1 renal, 17.5% (inactive) and 4.88% (active); in the test on A498 renal, -48.3% (active) and 22.8% (inactive). Besides, the growth in the test on CCRF-CEM leukemia is 15.5% (inactive) and 6.56% (active); in the test with MOLT-4 leukemia it was 14.8% (inactive) and 12.1% (inactive).
In the case of `COc1cc(-c2nc3occn3c2-c2ccnc(NCCCNS(=O)(=O)c3ccc(O)cc3)n2)ccc1F`, the growth in the test with HCT-15 colon is 114% (inactive); in the test on HT29 colon, 66.4% (inactive); in the test on SNB-75 CNS, 97.6% (inactive); with SNB-19 CNS, 124% (inactive); in the test on U251 CNS, 108% (inactive); in the test with PC-3 prostate, 94.6% (inactive). The growth with SK-MEL-5 melanoma is 62.8% (inactive); in the test on UACC-62 melanoma it was 21% (inactive); in the test on LOX IMVI melanoma it was 55.6% (inactive); with SK-MEL-28 melanoma it was 27.7% (inactive); in the test on SK-MEL-2 melanoma, 28.4% (inactive); in the test with EKVX NSCLC, 104% (inactive). Moreover, the growth in the test on SN12C renal was 95.8% (inactive); in the test on UO-31 renal, 105% (inactive); with TK-10 renal, 133% (inactive); in the test with ACHN renal, 86.3% (inactive); in the test on CAKI-1 renal, 92.6% (inactive); in the test on A498 renal, 104% (inactive). For the same molecule, the figures for the growth in the test on CCRF-CEM leukemia and with MOLT-4 leukemia were 75.4% (inactive) and 101% (inactive), respectively.
With `C/C(=C(\c1ccc(OCCN2CCOCC2)cc1)c1ccc(OC(=O)C2CCCCC2)cc1)c1ccc(Cl)cc1`, the growth in the test with HCT-15 colon was 97.7% (inactive); in the test on HT29 colon, 76.3% (inactive); with SNB-75 CNS, 109% (inactive); in the test on SNB-19 CNS, 100% (inactive); in the test with U251 CNS, 99.5% (inactive); with PC-3 prostate it was 68.2% (inactive). In addition, the growth in the test on SK-MEL-5 melanoma was 91.6% (inactive); in the test with UACC-62 melanoma, 87.9% (inactive); in the test on LOX IMVI melanoma it was 102% (inactive); with SK-MEL-28 melanoma, 99.1% (inactive); in the test on SK-MEL-2 melanoma it was 92.6% (inactive); in the test on EKVX NSCLC, 94.1% (inactive). Besides, the growth in the test with SN12C renal was 94.7% (inactive); in the test with UO-31 renal, 81.8% (inactive); with TK-10 renal, 96.4% (inactive); in the test with ACHN renal, 104% (inactive); in the test with CAKI-1 renal, 77.9% (inactive); with A498 renal it was 92.6% (inactive). In addition, the figures for the growth with CCRF-CEM leukemia and in the test with MOLT-4 leukemia were -24.6% (active) and 91.1% (inactive), respectively.
